Here are results for 37 compounds from PubChem BioAssay (EPA / NIEHS).

Inconclusive results are not listed. Active and inactive are the calls of the source. Rule for the calls: active = hit-call score of the fitted dose curve at least 0.9, where 1 is the maximum; inconclusive = response in the unintended direction; inactive = score below 0.9.

One test is described as follows: Tanguay_ZF_120hpf_EYE_legacy: (Legacy) Oregon State University Tanguay Lab 120 Hour Post-fertilization zebrafish Assay for Eye Malformation (AID 2283636).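 Note: binary presence or absence of eye malformation scored by brightfield in 120 hpf larvae.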 A digest of the protocol: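 5D wild-type embryos, pronase-dechorionated at 4 hpf; static exposure 6–120 hpf, 28C, dark; DMSO 0.64% final; 5uM trimethyltin chloride positive control. Binary eye-defect scoring at 120 hpf; dead embryos not scored.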
Consider `Cc1cc2c(cc1C(F)(F)F)N(C(=O)Nc1ccc(Oc3cccnc3C)nc1)CC2`, for which the outcome was inactive.

For `CC[C@@H]1C[C@H](N(Cc2cc(C(F)(F)F)cc(C(F)(F)F)c2)C(C)=O)c2cc(C(F)(F)F)ccc2N1C(=O)OC(C)C`, the call was inactive.

For `O=C1O[C@H]([C@@H](O)CO)C(O)=C1O`, the outcome was inactive.

For the compound `Cc1occc1C(=O)Nc1ccc(C(=O)N2CCC(F)(F)/C(=C\C(=O)N3CCC(N4CCCCC4)CC3)c3ccccc32)cc1`, the compound was classed as inactive.

For the compound `CC(C)(O)c1ccc(CNC(=O)c2cccnc2Oc2ccc3nonc3c2)cc1`, the compound was classed as inactive.

As for `CN1C(=O)CC[C@H]1c1cccnc1`, the call was inactive.

A short description of the next test: Tanguay_ZF_120hpf_SNOU_legacy: (Legacy) Oregon State University Tanguay Lab 120 Hour Post-fertilization zebrafish Assay for Snout Malformation (AID 2283637). In short, it runs like this:
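Binary brightfield scoring of snout malformation at 120 hpf. Dechorionated 5D wild-type embryos, one per well, static exposure from 6 hpf at 28C, sealed and dark; final DMSO 0.64% (vol/vol), DMSO as baseline; 5uM trimethyltin chloride positive control.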
For the compound `OC12N=C(c3ccccc3)SC1Cc1cc(Cl)ccc12` (centres undefined), the AC50 was 15.1 µM (active).

As for `CCCCCCCCN(C)CCCCCCCC`, the compound was classed as inactive.

Turning to `c1ccc2ccccc2c1`, the call was inactive.

As for `O=C(O)Cn1c(=O)n(Cc2ccc(Br)cc2F)c(=O)c2ccc(Cl)cc21`, the compound was classed as inactive.

Take `COCC(C)OCC(C)OCC(C)O` (centres undefined): the outcome was inactive.

Take `C[C@]12CC[C@@H]3c4ccc(O)cc4CC[C@H]3[C@@H]1CC[C@H]2O`: the outcome was inactive.

In the case of `CC[C@H](NC(=O)c1cc(F)ccc1NS(=O)(=O)c1cccc2cccnc12)c1ccccc1`, the outcome was inactive.

With `Cc1ccc(C(C)C)cc1`, the call was inactive.

In the case of `CCCCOC(=O)CC(CC(=O)OCCCC)(OC(C)=O)C(=O)OCCCC`, the call was inactive.

In the case of `CCCCCCCCCCCCO`, the outcome was inactive.

For `CCCC(=O)OCCC(C)C`, the outcome was inactive.

For the compound `O=c1ccc2ccccc2o1`, the compound was classed as inactive.

For the compound `Cc1cc2c(cc1C(F)(F)F)N(C(=O)Nc1ccc(Oc3cccnc3C)nc1)CC2`, the compound was classed as inactive.

In the case of `CC[C@@H]1C[C@H](N(Cc2cc(C(F)(F)F)cc(C(F)(F)F)c2)C(C)=O)c2cc(C(F)(F)F)ccc2N1C(=O)OC(C)C`, the compound was called inactive.

As to `Cc1occc1C(=O)Nc1ccc(C(=O)N2CCC(F)(F)/C(=C\C(=O)N3CCC(N4CCCCC4)CC3)c3ccccc32)cc1`, the outcome was inactive.

For the compound `CC(C)(O)c1ccc(CNC(=O)c2cccnc2Oc2ccc3nonc3c2)cc1`, the compound was called inactive.

Another test can be described thus: Tanguay_ZF_120hpf_JAW_legacy: (Legacy) Oregon State University Tanguay Lab 120 Hour Post-fertilization zebrafish Assay for Jaw Malformation (AID 2283638).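 For AC50: active means more embryos with jaw malformation than DMSO controls.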 A digest of the protocol:
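Binary jaw-malformation call at 120 hpf by brightfield microscopy. Embryos (Tropical 5D strain, chorion removed at 4 hpf) were dosed statically at 6 hpf, one per well, at 28C with 0.64% DMSO. Embryos that died were not scored.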
Turning to `COc1cccc([C@H](O)C2CCN(CCc3ccc(F)cc3)CC2)c1OC`, the outcome was inactive.

For the compound `OC12N=C(c3ccccc3)SC1Cc1cc(Cl)ccc12` (centres undefined), the AC50 is 45.3 µM (active).

For the compound `Oc1ccc2ccccc2c1`, the AC50 is 38.2 µM (active).

As to `CCCCCCCCN(C)CCCCCCCC`, the compound was classed as inactive.

`Cc1oc2c(NC(=O)c3c(Cl)cccc3Cl)cccc2c1C(C)(C)O`: the call was inactive.

With `CCCCCCCC[Si](OCC)(OCC)OCC`, the call was inactive.

As to `Clc1cc(Cl)c2c(c1)N=C1CCCCCN1C2`, the result was inactive.

Turning to `c1ccc2ccccc2c1`, the result was inactive.

`C[C@]12CC[C@@H]3c4ccc(O)cc4CC[C@H]3[C@@H]1CCC2=O`: the compound was classed as inactive.

In the case of `O=C(O)Cn1c(=O)n(Cc2ccc(Br)cc2F)c(=O)c2ccc(Cl)cc21`, the result was inactive.

For `O=c1[nH]sc2ccccc12`, the call was inactive.

As to `CCCCCCCCCCCO`, the compound was called inactive.

As for `CCO[Si](CCCNC(N)=O)(OCC)OCC`, the result was inactive.

Turning to `COCC(C)OCC(C)OCC(C)O` (centres undefined), the compound was classed as inactive.

In the case of `Cc1ncc(CO)c(CO)c1O`, the compound was classed as inactive.

In the case of `CCOC(=O)O[C@H](C)OC(=O)c1ccc2c(c1)cc(C(=O)NC1CCN(C(C)C)CC1)n2Cc1cc(-c2ccc(Cl)s2)on1`, the AC50 was 47.6 µM (active).

Consider `CC(O)CC(C)(C)O` (centres undefined), for which the result was inactive.

As for `CC1=CC(=O)/C(=C(/C)O)C(=O)O1`, the result was inactive.

As for `C[C@]12CC[C@@H]3c4ccc(O)cc4CC[C@H]3[C@@H]1CC[C@H]2O`, the compound was classed as inactive.

Consider `c1ccc(C[n+]2cccc3ccccc32)cc1`, for which the compound was classed as inactive.

Take `CC(C)(C)c1cc(/C=C2\SC(N)=NC2=O)cc(C(C)(C)C)c1O`: the call was inactive.

On to `CC[C@H](NC(=O)c1cc(F)ccc1NS(=O)(=O)c1cccc2cccnc12)c1ccccc1`, for which the compound was classed as inactive.

With `Cc1ccc(C(C)C)cc1`, the outcome was inactive.

Take `CCCCOC(=O)CC(CC(=O)OCCCC)(OC(C)=O)C(=O)OCCCC`: the result was inactive.

`CCCCCCCCCCCCO`: the call was inactive.

For the compound `OCCO`, the result was inactive.

Take `CCCC(=O)OCCC(C)C`: the outcome was inactive.

Regarding `O=c1ccc2ccccc2o1`, the result was inactive.

Consider `O=C(O)c1ccccc1-n1cc(C(=O)O)c(=O)c2cc(Nc3c(F)cc(F)cc3Cl)c(Cl)cc21`, for which the compound was classed as inactive.

`Cc1cc2c(cc1C(F)(F)F)N(C(=O)Nc1ccc(Oc3cccnc3C)nc1)CC2`: the result was inactive.

Regarding `CC[C@@H]1C[C@H](N(Cc2cc(C(F)(F)F)cc(C(F)(F)F)c2)C(C)=O)c2cc(C(F)(F)F)ccc2N1C(=O)OC(C)C`, the outcome was inactive.

Consider `Cc1occc1C(=O)Nc1ccc(C(=O)N2CCC(F)(F)/C(=C\C(=O)N3CCC(N4CCCCC4)CC3)c3ccccc32)cc1`, for which the call was inactive.

For the compound `CC(C)(O)c1ccc(CNC(=O)c2cccnc2Oc2ccc3nonc3c2)cc1`, the compound was called inactive.

Consider `CN1C(=O)CC[C@H]1c1cccnc1`, for which the compound was called inactive.

Regarding `O=C=NCCCCCCN=C=O`, the call was inactive.

The next test in a line: Tanguay_ZF_120hpf_OTIC_legacy: (Legacy) Oregon State University Tanguay Lab 120 Hour Post-fertilization zebrafish Assay for Otic Vesicle Malformation (AID 2283639). In short, it runs like this: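 Wild-type zebrafish larvae, whole-embryo exposure from early stage to 120 hpf at 28C. Binary brightfield scoring of otic vesicle morphology, fitted in the positive direction against the DMSO baseline.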
In the case of `COc1cccc([C@H](O)C2CCN(CCc3ccc(F)cc3)CC2)c1OC`, the compound was classed as inactive.

Consider `OC12N=C(c3ccccc3)SC1Cc1cc(Cl)ccc12` (centres undefined), for which the compound was called inactive.

For `Oc1ccc2ccccc2c1`, the AC50 is 47.3 µM (active).

For `Cc1oc2c(NC(=O)c3c(Cl)cccc3Cl)cccc2c1C(C)(C)O`, the compound was called inactive.

Turning to `CCCCCCCC[Si](OCC)(OCC)OCC`, the outcome was inactive.

For the compound `Clc1cc(Cl)c2c(c1)N=C1CCCCCN1C2`, the result was inactive.

Turning to `c1ccc2ccccc2c1`, the compound was called inactive.

Consider `C[C@]12CC[C@@H]3c4ccc(O)cc4CC[C@H]3[C@@H]1CCC2=O`, for which the compound was called inactive.

As for `O=C(O)Cn1c(=O)n(Cc2ccc(Br)cc2F)c(=O)c2ccc(Cl)cc21`, the call was inactive.

Turning to `O=c1[nH]sc2ccccc12`, the compound was called inactive.

Take `CCCCCCCCCCCO`: the compound was called inactive.

Regarding `CCO[Si](CCCNC(N)=O)(OCC)OCC`, the compound was called inactive.

For `COCC(C)OCC(C)OCC(C)O` (centres undefined), the compound was classed as inactive.

As to `Cc1ncc(CO)c(CO)c1O`, the compound was called inactive.

Regarding `CCOC(=O)O[C@H](C)OC(=O)c1ccc2c(c1)cc(C(=O)NC1CCN(C(C)C)CC1)n2Cc1cc(-c2ccc(Cl)s2)on1`, the result was inactive.

As to `CC(O)CC(C)(C)O` (centres undefined), the call was inactive.

As for `CC1=CC(=O)/C(=C(/C)O)C(=O)O1`, the outcome was inactive.

Turning to `C[C@]12CC[C@@H]3c4ccc(O)cc4CC[C@H]3[C@@H]1CC[C@H]2O`, the result was inactive.

`c1ccc(C[n+]2cccc3ccccc32)cc1`: the compound was classed as inactive.

For the compound `CC(C)(C)c1cc(/C=C2\SC(N)=NC2=O)cc(C(C)(C)C)c1O`, the compound was called inactive.

`CC[C@H](NC(=O)c1cc(F)ccc1NS(=O)(=O)c1cccc2cccnc12)c1ccccc1`: the outcome was inactive.

Take `Cc1ccc(C(C)C)cc1`: the result was inactive.

Take `CCCCOC(=O)CC(CC(=O)OCCCC)(OC(C)=O)C(=O)OCCCC`: the outcome was inactive.

In the case of `CCCCCCCCCCCCO`, the compound was classed as inactive.

Take `CCCC(=O)OCCC(C)C`: the compound was classed as inactive.

For `O=c1ccc2ccccc2o1`, the compound was classed as inactive.

With `O=C(O)c1ccccc1-n1cc(C(=O)O)c(=O)c2cc(Nc3c(F)cc(F)cc3Cl)c(Cl)cc21`, the compound was called inactive.

For `Cc1cc2c(cc1C(F)(F)F)N(C(=O)Nc1ccc(Oc3cccnc3C)nc1)CC2`, the compound was classed as inactive.

On to `CC[C@@H]1C[C@H](N(Cc2cc(C(F)(F)F)cc(C(F)(F)F)c2)C(C)=O)c2cc(C(F)(F)F)ccc2N1C(=O)OC(C)C`, for which the compound was classed as inactive.

For `CC(C)(O)c1ccc(CNC(=O)c2cccnc2Oc2ccc3nonc3c2)cc1`, the outcome was inactive.

Regarding `O=C=NCCCCCCN=C=O`, the result was inactive.

`O=C(O)c1ccccc1C(=O)OCc1ccccc1`: the call was inactive.
